# Results from PubChem BioAssay (Tox21).
# Values without a mark were called inactive. Results filed as inconclusive are left out. A call without a number means that no potency is given here. Activity calls are given as the source filed them. Unless noted, the call rests on the fitted dose curve.
# Key:
# [1] = Nuclear factor erythroid 2-related factor 2/antioxidant responsive element (Nrf2/ARE) small molecule agonists: qHTS cell viability counter screen in human keratinocytes (AID 1919968; active means well fitted curve in the direction sought with a large enough effect in the repeat runs; an effect the other way counts as inactive or inconclusive; further: nearly all actives have a fitted effect of over 55% in size; further: potency means the concentration at half of the fitted maximal effect)
# In short: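 CellTiter-Fluor fluorescence, read 1 h after reagent, gave viability in the same wells as the ARE-luciferase assay. KeratinoSens cells (1,500/well) had 23 h compound exposure at 37 C/5% CO2 following 5 h plating.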
# [2] = Nuclear factor erythroid 2-related factor 2/antioxidant responsive element (Nrf2/ARE) small molecule agonists: luciferase reporter gene qHTS assay in human keratinocytes (AID 1919969); further: nearly all actives have a fitted effect of over 35% in size
# [3] = target: KiSS-1 receptor (Homo sapiens) (UniProt Q969F8); test: Human kisspeptin (KISS1R) small molecule agonists, calcium flux assay in KISS1R-HEK293 cells (AID 1920064; active means well fitted curve in the direction sought with a large enough effect in the repeat runs; an effect the other way counts as inactive or inconclusive)
# KiSS-1 receptor (Homo sapiens), sequence (Q969F8 whole entry, looked up): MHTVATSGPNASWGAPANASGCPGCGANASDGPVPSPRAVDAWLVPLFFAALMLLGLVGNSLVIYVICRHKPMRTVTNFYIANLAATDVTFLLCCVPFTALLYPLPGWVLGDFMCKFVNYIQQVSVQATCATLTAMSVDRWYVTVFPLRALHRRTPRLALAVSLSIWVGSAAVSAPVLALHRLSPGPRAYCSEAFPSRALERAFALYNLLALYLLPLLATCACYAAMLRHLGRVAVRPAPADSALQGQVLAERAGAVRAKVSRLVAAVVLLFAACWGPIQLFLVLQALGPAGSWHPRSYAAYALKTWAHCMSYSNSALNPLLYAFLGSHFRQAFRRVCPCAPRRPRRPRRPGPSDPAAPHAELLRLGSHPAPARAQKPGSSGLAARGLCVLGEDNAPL
# In short: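 Agonist mode: intracellular calcium rise tracked at 1 s intervals over 3 min (480/540 nm) immediately after compound addition to dye-loaded KISS1R-HEK293 stable cells. Each compound tested at 15 concentrations in triplicate.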
# [4] = G protein-coupled receptor (GPCR) small molecule agonists, calcium flux assay: HEK293 wild type cell line counter screen (AID 1920065)
# In short: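 Calcium flux counter screen: compound added in agonist mode at 15 concentrations in triplicate to dye-loaded parental HEK293 cells. Fluorescence (480/540) read kinetically for 3 min; ATP served as positive control.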
# [5] = p53 small molecule agonists, cell-based qHTS assay with human liver microsomes (AID 1963577)
# In short: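 p53RE-bla reporter cells were pre-incubated 5 h at 37 C, then treated with compounds plus human liver microsomes (0.5 mg/mL final) and NADPH (0.5 mg/mL final) for 16 h at 37 C. Beta-lactamase activity was read by LiveBLAzer fluorescence after 2 h at room temperature.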
# [6] = p53 small molecule agonists, cell-based qHTS assay with rat liver microsomes (AID 1963578)
# In short: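 p53RE-bla cells were exposed to compounds together with rat liver microsomes (0.5 mg/mL final) and NADPH (0.5 mg/mL final) for 16 h at 37 C, then read by LiveBLAzer beta-lactamase fluorescence after 2 h at room temperature.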
# [7] = p53 small molecule agonists, cell-based qHTS assay with human liver microsomes: qHTS cell viability counter screen (AID 1963579); further: nearly all actives have a fitted effect of over 45% in size; further: potency means the concentration at half of the fitted maximal effect
# In short: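 p53RE-bla cells (4,000/well) were pre-incubated 5 h at 37 C, then given compounds in DMSO plus human liver microsomes (0.5 mg/mL final) and NADPH (0.5 mg/mL final) for 16 h at 37 C. Viability was read by CellTiter-Glo luminescence.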
# [8] = p53 small molecule agonists, cell-based qHTS assay with rat liver microsomes: qHTS cell viability counter screen (AID 1963580); further: nearly all actives have a fitted effect of over 45% in size; further: potency means the concentration at half of the fitted maximal effect
# In short: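 After the beta-lactamase ratio was read, CellTiter-Glo was added to the same wells and luminescence measured at 30 min; cells had been treated 16 h at 37 C with compounds, rat liver microsomes and NADPH (0.5 mg/mL final each).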
# [9] = p53 small molecule agonists, cell-based qHTS assay: qHTS cell viability counter screen (AID 1963581); further: nearly all actives have a fitted effect of over 45% in size; further: potency means the concentration at half of the fitted maximal effect
# In short: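 Counter screen read by CellTiter-Glo luminescence (ATP content, 30 min at room temperature), run in the same wells as the beta-lactamase reporter read. HCT-116 p53RE-bla cells saw compounds for 16 h at 37 C.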
# [10] = p53 small molecule agonists, cell-based qHTS assay (AID 1963582; active means well fitted activation curve with a large enough effect in the signal ratio in the repeat runs, not every such curve was filed as active; the % refers to the signal ratio)
# In short: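 Read-out is beta-lactamase FRET fluorescence after 2 h at room temperature with LiveBLAzer B/G substrate. p53 response element-bla cells were treated 16 h at 37 C with compounds in DMSO, added 5 h after seeding.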
# [11] = target: 5-hydroxytryptamine receptor 2A (Homo sapiens) (UniProt P28223); test: 5-hydroxytryptamine receptor 2A (HTR2A) small molecule antagonists, cell-based qHTS assay (AID 1963586); further: nearly all actives have a fitted effect of over 45% in size
# 5-hydroxytryptamine receptor 2A (Homo sapiens), sequence (P28223 whole entry, looked up): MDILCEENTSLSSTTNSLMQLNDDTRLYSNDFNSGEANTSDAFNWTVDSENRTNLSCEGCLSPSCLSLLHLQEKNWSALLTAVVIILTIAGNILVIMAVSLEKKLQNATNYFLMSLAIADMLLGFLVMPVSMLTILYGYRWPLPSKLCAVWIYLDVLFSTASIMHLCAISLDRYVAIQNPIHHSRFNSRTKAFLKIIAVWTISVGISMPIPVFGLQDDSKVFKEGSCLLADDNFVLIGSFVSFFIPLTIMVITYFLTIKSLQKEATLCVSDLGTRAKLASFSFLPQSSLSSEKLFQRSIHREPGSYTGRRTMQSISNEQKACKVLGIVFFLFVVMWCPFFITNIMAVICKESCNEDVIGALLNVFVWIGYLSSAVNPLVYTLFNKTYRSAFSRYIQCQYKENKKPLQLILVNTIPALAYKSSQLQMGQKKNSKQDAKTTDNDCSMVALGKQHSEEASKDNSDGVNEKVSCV
# In short: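 CHO cells stably expressing human HTR2A were plated for 18 h at 37 C, then loaded with calcium dye for 1 h. Compounds were preincubated 5 min at room temperature before DOI (4 nM solution) was added. Kinetic fluorescence was read for 3 min.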
# [12] = target: 5-hydroxytryptamine receptor 2A (Homo sapiens) (UniProt P28223); test: 5-hydroxytryptamine receptor 2A (HTR2A) small molecule agonists, cell-based qHTS assay (AID 1963587); further: nearly all actives have a fitted effect of over 30% in size; further: potency means the concentration at half of the fitted maximal effect
# In short: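 CHO cells stably expressing human HTR2A, plated 18 h, loaded with calcium dye 1 h at 37 C. Agonist mode: compounds added and intracellular calcium fluorescence recorded kinetically for 2 min at 1 sec intervals.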
# [13] = target: Muscarinic acetylcholine receptor M1 (Homo sapiens) (UniProt P11229); test: Cholinergic receptor muscarinic 1 (CHRM1) small molecule agonists, cell-based qHTS assay (AID 1963589); further: nearly all actives have a fitted effect of over 35% in size; further: potency means the concentration at half of the fitted maximal effect
# Muscarinic acetylcholine receptor M1 (Homo sapiens), sequence (P11229 whole entry, looked up): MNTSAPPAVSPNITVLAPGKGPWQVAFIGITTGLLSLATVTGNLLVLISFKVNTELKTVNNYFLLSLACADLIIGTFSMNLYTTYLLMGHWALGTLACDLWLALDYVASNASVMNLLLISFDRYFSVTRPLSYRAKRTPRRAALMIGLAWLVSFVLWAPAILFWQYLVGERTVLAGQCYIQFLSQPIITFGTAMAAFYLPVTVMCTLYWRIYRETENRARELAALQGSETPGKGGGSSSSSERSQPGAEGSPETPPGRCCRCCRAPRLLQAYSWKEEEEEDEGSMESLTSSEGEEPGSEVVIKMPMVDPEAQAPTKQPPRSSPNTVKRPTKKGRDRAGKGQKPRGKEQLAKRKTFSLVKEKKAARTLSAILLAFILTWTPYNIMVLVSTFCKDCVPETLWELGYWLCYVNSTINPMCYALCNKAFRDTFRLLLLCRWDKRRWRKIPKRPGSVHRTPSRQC
# In short: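 Agonist-mode calcium-flux screen: compounds at 15 concentrations, three independent runs, were pin-transferred onto dye-loaded human CHRM1-CHO cells. Fluorescence was then recorded kinetically every second over minutes.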
# [14] = cAMP Responsive Elements (CRE) small molecule agonists, cell-based qHTS assay (AID 1963590)
# In short: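 Agonist mode: compound added to CRE-bla HEK 293T cells (2,000/well, 18 h after plating) for 3 h at 37 C/5% CO2. Reporter activity detected via FRET beta-lactamase substrate, 2 h room-temperature loading.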
# [15] = cAMP Responsive Elements (CRE) small molecule antagonists, cell-based qHTS assay (AID 1963591; active means well fitted inhibition curve with a large enough effect in the signal ratio in the repeat runs, not every such curve was filed as active; the % refers to the signal ratio)
# In short: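 Antagonist mode: compounds are added alongside the adenylyl cyclase activator NKH477 (0.25 uM final) to CRE-bla HEK293T cells for 3 h. LiveBLAzer FRET substrate, 2 h at room temperature, reports bla expression.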
# [16] = target: Beta-2 adrenergic receptor (Homo sapiens) (UniProt P07550); test: Adrenergic beta2 receptor (ADRB2) small molecule antagonists, cell-based qHTS assay (AID 1963592); further: nearly all actives have a fitted effect of over 50% in size; further: potency means the concentration at half of the fitted maximal effect
# Beta-2 adrenergic receptor (Homo sapiens), sequence (P07550 whole entry, looked up): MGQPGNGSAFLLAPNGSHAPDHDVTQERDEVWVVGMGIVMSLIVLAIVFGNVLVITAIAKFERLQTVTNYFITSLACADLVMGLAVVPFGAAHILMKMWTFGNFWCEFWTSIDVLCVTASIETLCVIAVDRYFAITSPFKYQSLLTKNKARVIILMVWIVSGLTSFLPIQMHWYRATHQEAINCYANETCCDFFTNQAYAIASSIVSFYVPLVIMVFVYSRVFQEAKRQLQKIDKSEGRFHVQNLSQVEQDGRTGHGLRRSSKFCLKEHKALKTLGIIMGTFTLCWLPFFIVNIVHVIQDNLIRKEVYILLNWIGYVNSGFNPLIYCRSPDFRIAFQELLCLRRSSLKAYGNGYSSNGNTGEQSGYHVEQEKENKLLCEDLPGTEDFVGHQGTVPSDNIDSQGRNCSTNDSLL
# In short: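 Assay format: CHO-ADRB2 cells, 18-20hr seeding at 37C/5% CO2, then compound plus 1nM isoproterenol agonist mix for 0.5hr RT. Homogeneous time-resolved fluorescence cAMP detection after 1hr, expressed as 665/615 nm ratio.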
# [17] = target: D(2) dopamine receptor (Homo sapiens) (UniProt P14416); test: Dopamine D2 receptor (DRD2) small molecule agonists, cell-based qHTS assay (AID 1963594); further: nearly all actives have a fitted effect of over 35% in size; further: potency means the concentration at half of the fitted maximal effect
# D(2) dopamine receptor (Homo sapiens), sequence (P14416 whole entry, looked up): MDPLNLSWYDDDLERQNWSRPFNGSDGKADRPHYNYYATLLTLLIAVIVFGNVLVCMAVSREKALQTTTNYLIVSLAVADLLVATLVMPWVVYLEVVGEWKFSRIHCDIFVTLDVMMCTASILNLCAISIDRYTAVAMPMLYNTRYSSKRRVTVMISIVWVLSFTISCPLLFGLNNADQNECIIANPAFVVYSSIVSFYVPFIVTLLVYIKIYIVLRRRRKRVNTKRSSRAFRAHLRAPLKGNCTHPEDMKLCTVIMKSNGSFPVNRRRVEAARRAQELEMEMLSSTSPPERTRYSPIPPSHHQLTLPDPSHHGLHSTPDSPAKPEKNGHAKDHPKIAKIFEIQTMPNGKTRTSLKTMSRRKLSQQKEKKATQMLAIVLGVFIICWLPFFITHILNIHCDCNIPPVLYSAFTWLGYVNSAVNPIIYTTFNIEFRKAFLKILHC
# In short: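 HEK293 cells stably expressing human DRD2, pre-treated with PDE inhibitor Ro20-1724 (0.1 mM final) and compound 10 min at room temperature, then stimulated with NKH477 (200nM […]) for 30 min. cAMP read by HTRF (665/620 nm).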
# [18] = target: D(2) dopamine receptor (Homo sapiens) (UniProt P14416); test: Dopamine D2 receptor (DRD2) small molecule antagonists, cell-based qHTS assay (AID 1963595; active means well fitted inhibition curve with a large enough effect in the signal ratio in the repeat runs, with a control signal flat; the % refers to the signal ratio; further: potency means the concentration at half of the fitted maximal effect)
# In short: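 HTRF cAMP read-out at 665 and 620 nm emission (340 nm excitation). Antagonist mode: compounds were tested against 12 nM quinpirole in DRD2-HEK293 cells, with 200 nM NKH477 raising cAMP and 0.1 mM Ro20-1724 blocking its breakdown.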
# [19] = target: Muscarinic acetylcholine receptor M1 (Homo sapiens) (UniProt P11229); test: Cholinergic receptor muscarinic 1 (CHRM1) small molecule antagonists, cell-based qHTS assay (AID 1963588); further: nearly all actives have a fitted effect of over 40% in size; further: potency means the concentration at half of the fitted maximal effect
# In short: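 Compounds were tested at 15 concentrations in three independent runs. Dye-loaded CHRM1-CHO cells were exposed 5 min at room temperature before stimulation by acetylcholine added at 50nM. Intracellular calcium was read kinetically on FDSS for 3 min.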
# [20] = target: Beta-2 adrenergic receptor (Homo sapiens) (UniProt P07550); test: Adrenergic beta2 receptor (ADRB2) small molecule agonists, cell-based qHTS assay (AID 1963593);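 further: CHO cells stably overexpressing human ADRB2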
# In short: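 CHO cells stably over-expressing ADRB2 were plated overnight at 37C, then dosed with compounds plus a stimulation mix containing 100uM IBMX and 25uM Ro-20-1724 for 0.5hr at room temperature. cAMP was measured by HTRF competition, 1hr.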
SMILES,Potency [1],Potency [2],outcome [3],outcome [4],Potency [5],Potency [6],Potency [7],Potency [8],Potency [9],Potency [10],Potency [11],Potency [12],Potency [13],Potency [14],Potency [15],Potency [16],Potency [17],Potency [18],Potency [19],Potency [20]
CC(CO)(CO)C(=O)O,inactive,inactive,inactive,inactive,inactive,inactive,inactive,inactive,inactive,inactive,inactive,inactive,inactive,inactive,inactive,inactive,inactive,inactive,,
CN(C)C(=O)CNC(=O)Cc1ccccc1,inactive,inactive,inactive,inactive,inactive,inactive,inactive,inactive,inactive,inactive,,inactive,inactive,inactive,inactive,,inactive,inactive,inactive,inactive
CC(=O)c1cccnc1,inactive,inactive,inactive,inactive,inactive,inactive,inactive,inactive,inactive,inactive,inactive,inactive,inactive,,inactive,inactive,inactive,inactive,,
CCCCC(CC)COC(=O)COc1ccc(Cl)cc1Cl (stereo not drawn),inactive,inactive,inactive,inactive,inactive,inactive,inactive,inactive,inactive,inactive,inactive,inactive,inactive,,inactive,,inactive,,inactive,inactive
CN1CCN(c2c(F)cc3c(=O)c(C(=O)O)cn(CCF)c3c2F)CC1,inactive,inactive,inactive,inactive,inactive,inactive,inactive,inactive,inactive,inactive,,,,inactive,,,inactive,inactive,,
Cc1ccc(CCn2c3c(c4cc(Cl)ccc42)CN(C)CC3)cn1,inactive,inactive,inactive,inactive,inactive,inactive,inactive,inactive,,inactive,,inactive,,inactive,inactive,inactive,inactive,inactive,,
CCCNC(C)C(=O)Nc1ccccc1C (stereo not drawn),inactive,inactive,inactive,inactive,inactive,inactive,inactive,inactive,inactive,inactive,,,,inactive,inactive,inactive,14.4 µM (active),inactive,,inactive
Cc1cccc(C)c1C,inactive,inactive,inactive,inactive,inactive,inactive,inactive,inactive,inactive,inactive,inactive,,,inactive,,inactive,inactive,inactive,inactive,
Cc1cc(O)c(C(C)(C)C)cc1Sc1cc(C(C)(C)C)c(O)cc1C,13.7 µM (active),inactive,inactive,inactive,inactive,inactive,9.11 µM (active),20.4 µM (active),5.75 µM (active),,inactive,43.6 µM (active),48.9 µM (active),,,27.3 µM (active),inactive,21.6 µM (active),26.5 µM (active),
OCC(CO)n1cnc(-c2ccc(F)cc2)c1-c1ccnc(Oc2ccccc2)n1,inactive,inactive,inactive,inactive,inactive,inactive,inactive,inactive,,inactive,inactive,inactive,inactive,,,inactive,inactive,inactive,inactive,inactive
CCc1cccc(CC)c1,inactive,inactive,inactive,inactive,inactive,inactive,inactive,inactive,inactive,inactive,inactive,inactive,inactive,inactive,inactive,inactive,inactive,inactive,,inactive
COc1ccc2nc(SCc3ncc(C)c(OC)c3C)[nH]c2c1,inactive,inactive,inactive,inactive,inactive,inactive,inactive,inactive,inactive,inactive,inactive,inactive,inactive,,,,inactive,inactive,inactive,
COc1ccccc1N1CCN(CC(O)COc2cc(OC)c(OC)c(OC)c2)CC1 (stereo not drawn),inactive,inactive,inactive,inactive,inactive,inactive,inactive,inactive,inactive,inactive,inactive,inactive,inactive,inactive,inactive,inactive,,inactive,inactive,
CC(CC(C#N)(c1ccccc1)C(C)C)N(C)C (stereo not drawn),inactive,inactive,inactive,inactive,inactive,inactive,inactive,inactive,inactive,inactive,inactive,inactive,inactive,inactive,inactive,inactive,inactive,inactive,,inactive
CCOC(=O)C1CC(=O)C(=C(O)C2CC2)C(=O)C1 (stereo not drawn),inactive,inactive,inactive,inactive,inactive,inactive,inactive,inactive,inactive,inactive,inactive,inactive,inactive,,inactive,inactive,,inactive,inactive,inactive
